Assay results published in PubChem BioAssay AID1159580 (chemical genetic matrix, 2015).
About 2,000 (36%) of roughly 5,500 compounds were called active. Roughly 18% stayed inconclusive and do not appear here. Cut-off read from the data, not from the text of the source: active = normalized growth mostly below about 0.91 (no sharp cut-off); inconclusive = no clear call, values can overlap the other calls; inactive = mostly above about 0.92. The list shows a part of the results.

Experiment: chemical genetic growth profiling, strain panel (AID 1159580);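 note: tested at 20 µM; growth read once vehicle control cultures reached saturation at 30 °C; 1 = growth at the plate median or of vehicle wells; lower values mean less growth of the strain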
Conditions: growth OD

Measured: normalized growth

O=C(OC1Cc2c(O)cc(O)cc2OC1c1cc(O)c(O)c(O)c1-c1c(C2Oc3cc(O)cc(O)c3CC2OC(=O)c2cc(O)c(O)c(O)c2)cc(O)c(O)c1O)c1cc(O)c(O)c(O)c1 (stereo not given)
inactive: S. cerevisiae deletion strains, locus YJL187C, strain SWE1 (second series), stronger effect = lower value 1.01 | S. cerevisiae deletion strains, locus YJR043C, strain POL32, stronger effect = lower value 1.06 | S. cerevisiae deletion strains, locus YKL009W, strain mrt4, stronger effect = lower value 0.953 | S. cerevisiae deletion strains, locus YKL068W, stronger effect = lower value 1 | S. cerevisiae deletion strains, locus YKL085W, strain MDH1 (second series), stronger effect = lower value 0.991 | S. cerevisiae deletion strains, locus YKL085W, strain MDH1, stronger effect = lower value 0.991 | S. cerevisiae deletion strains, locus YKL160W, strain elf1, stronger effect = lower value 1 | S. cerevisiae deletion strains, locus YKL190W, strain CNB1, stronger effect = lower value 1 | S. cerevisiae deletion strains, locus YKR001C, strain vps1, stronger effect = lower value 0.961 | S. cerevisiae deletion strains, locus YKR026C, strain gcn3, stronger effect = lower value 1.02 | S. cerevisiae deletion strains, locus YKR091W, strain srl3, stronger effect = lower value 1.02 | S. cerevisiae deletion strains, locus YLL001W, strain dnm1, stronger effect = lower value 1.02 | S. cerevisiae deletion strains, locus YLL026W, stronger effect = lower value 1.02 | S. cerevisiae deletion strains, locus YLL041C, strain sdh2, stronger effect = lower value 1 | S. cerevisiae deletion strains, locus YLR027C, strain aat2, stronger effect = lower value 1.01 | S. cerevisiae deletion strains, locus YLR039C, strain RIC1, stronger effect = lower value 1.04 | S. cerevisiae deletion strains, locus YLR058C, strain SHM2, stronger effect = lower value 1.01 | S. cerevisiae deletion strains, locus YLR102C, strain apc9, stronger effect = lower value 0.988 | S. cerevisiae deletion strains, locus YLR221C, strain rsa3, stronger effect = lower value 0.995 | S. cerevisiae deletion strains, locus YLR258W, strain gsy2, stronger effect = lower value 0.993 | S. cerevisiae deletion strains, locus YLR262C, strain YPT6, stronger effect = lower value 0.99 | S. cerevisiae deletion strains, locus YLR268W, strain sec22, stronger effect = lower value 0.993 | S. cerevisiae deletion strains, locus YLR320W, strain mms22, stronger effect = lower value 0.981 | S. cerevisiae deletion strains, locus YLR330W, strain CHS5, stronger effect = lower value 0.993 | S. cerevisiae deletion strains, locus YLR342W, strain FKS1 (second series), stronger effect = lower value 1.1 | S. cerevisiae deletion strains, locus YLR342W, strain FKS1, stronger effect = lower value 0.98 | S. cerevisiae deletion strains, locus YLR370C, strain arc18, stronger effect = lower value 1.01 | S. cerevisiae deletion strains, locus YLR371W, strain rom2, stronger effect = lower value 0.979 | S. cerevisiae deletion strains, locus YLR384C, strain iki3, stronger effect = lower value 1 | S. cerevisiae deletion strains, locus YLR418C, strain cdc73, stronger effect = lower value 0.931 | S. cerevisiae deletion strains, locus YML016C, strain PPZ1, stronger effect = lower value 1.03 | S. cerevisiae deletion strains, locus YML032C, strain rad52, stronger effect = lower value 0.99 | S. cerevisiae deletion strains, locus YML120C, strain ndi1, stronger effect = lower value 1 | S. cerevisiae deletion strains, locus YML124C, strain tub3, stronger effect = lower value 0.992 | S. cerevisiae deletion strains, locus YMR078C, strain ctf18, stronger effect = lower value 0.981 | S. cerevisiae deletion strains, locus YMR125W, strain sto1, stronger effect = lower value 1.04 | S. cerevisiae deletion strains, locus YMR129W, stronger effect = lower value 1.02 | S. cerevisiae deletion strains, locus YMR205C, strain PFK2, stronger effect = lower value 0.974 | S. cerevisiae deletion strains, locus YMR223W, strain ubp8, stronger effect = lower value 0.995 | S. cerevisiae deletion strains, locus YMR307W, strain GAS1, stronger effect = lower value 1.08 | S. cerevisiae deletion strains, locus YNL067W, strain RPL9B, stronger effect = lower value 0.984 | S. cerevisiae deletion strains, locus YNL071W, strain lat1, stronger effect = lower value 1.02 | S. cerevisiae deletion strains, locus YNL153C, strain GIM3, stronger effect = lower value 1 | S. cerevisiae deletion strains, locus YNL233W, strain BNI4, stronger effect = lower value 0.964 | S. cerevisiae deletion strains, locus YNL248C, strain rpa49, stronger effect = lower value 1.01 | S. cerevisiae deletion strains, locus YNL250W, strain rad50, stronger effect = lower value 0.968 | S. cerevisiae deletion strains, locus YNL271C, strain bni1, stronger effect = lower value 0.964 | S. cerevisiae deletion strains, locus YNL298W, strain CLA4, stronger effect = lower value 0.979 | S. cerevisiae deletion strains, locus YNL307C, strain MCK1, stronger effect = lower value 0.979 | S. cerevisiae deletion strains, locus YNL322C, strain KRE1 (second series), stronger effect = lower value 1.05 | S. cerevisiae deletion strains, locus YNL322C, strain KRE1, stronger effect = lower value 0.998 | S. cerevisiae deletion strains, locus YNR049C, strain mso1, stronger effect = lower value 1.02 | S. cerevisiae deletion strains, locus YNR052C, strain pop2, stronger effect = lower value 0.969 | S. cerevisiae deletion strains, locus YOL006C, strain TOP1, stronger effect = lower value 0.885 | S. cerevisiae deletion strains, locus YOL012C, strain htz1 1.2 | S. cerevisiae deletion strains, locus YOL147C, strain pex11, stronger effect = lower value 0.987 | S. cerevisiae deletion strains, locus YOR001W, strain rrp6, stronger effect = lower value 0.997 | S. cerevisiae deletion strains, locus YOR061W, strain CKA2, stronger effect = lower value 1.03 | S. cerevisiae deletion strains, locus YOR069W, strain VPS5, stronger effect = lower value 1.02 | S. cerevisiae deletion strains, locus YOR070C, strain gyp1, stronger effect = lower value 0.975 | S. cerevisiae deletion strains, locus YOR080W, strain dia2, stronger effect = lower value 1.02 | S. cerevisiae deletion strains, locus YOR083W, strain WHI5, stronger effect = lower value 0.976 | S. cerevisiae deletion strains, locus YOR136W, strain idh2, stronger effect = lower value 0.972 | S. cerevisiae deletion strains, locus YOR144C, strain elg1, stronger effect = lower value 0.999 | S. cerevisiae deletion strains, locus YOR184W, strain ser1, stronger effect = lower value 0.982 | S. cerevisiae deletion strains, locus YOR265W, strain rbl2, stronger effect = lower value 0.984 | S. cerevisiae deletion strains, locus YOR270C, strain vph1, stronger effect = lower value 0.835 | S. cerevisiae deletion strains, locus YOR290C, strain snf2, stronger effect = lower value 0.985 | S. cerevisiae deletion strains, locus YOR316C, strain cot1, stronger effect = lower value 1 | S. cerevisiae deletion strains, locus YPL078C, strain atp4, stronger effect = lower value 1.01 | S. cerevisiae deletion strains, locus YPL106C, strain sse1, stronger effect = lower value 0.893 | S. cerevisiae deletion strains, locus YPL240C, strain hsp82, stronger effect = lower value 1.02 | S. cerevisiae deletion strains, locus YPR119W, strain clb2, stronger effect = lower value 0.999 | S. cerevisiae deletion strains, locus YPR141C, strain kar3, stronger effect = lower value 0.964 | S. cerevisiae deletion strains, locus YPR163C, strain tif3, stronger effect = lower value 0.987 | S. cerevisiae deletion strains, locus YPR167C, strain met16, stronger effect = lower value 0.986 | S. cerevisiae deletion strains, strain wtn01, stronger effect = lower value 0.994 | S. cerevisiae strains, strain wild type, stronger effect = lower value 1.01
active: S. cerevisiae deletion strains, locus YLR262C, strain YPT6 (second series), stronger effect = lower value 0.766 | S. cerevisiae deletion strains, locus YLR357W, strain rsc2, stronger effect = lower value 0.807 | S. cerevisiae deletion strains, locus YMR058W, strain fet3, stronger effect = lower value 0.338 | S. cerevisiae deletion strains, locus YMR231W, strain pep5, stronger effect = lower value 0.762 | S. cerevisiae deletion strains, locus YNL209W, strain ssb2, stronger effect = lower value 0.735 | S. cerevisiae deletion strains, locus YOR106W, strain vam3, stronger effect = lower value 0.648 | S. cerevisiae deletion strains, locus YPL051W, strain arl3, stronger effect = lower value 0.82
